Screens from PubChem.
Rows were chosen to be rich in hits. Some 8.6% of all compounds tested hit in one or more screens of this group.
Marburg entry: blocks Marburg virus binding or cell entry. Marburg virus pseudotype entry/binding inhibition, cell-based. Potency, µM (top dose mostly 49.2 µM), without a hit: at the highest dose activity change, negative = inhibition, hits mostly inhibitors. 18,000 tested, 6.5% active
LASV entry inh: blocks Lassa virus binding or cell entry; Lassa virus pseudotyped entry inhibition, cell-based qHTS; Potency, µM (titrated, usually from 49.2 µM), without a hit: top-dose activity change, negative = inhibition, actives largely listed as inhibitors; 18,000 tested, 4.1% active
* = called active by the depositor; ! = a repeat was not active; [ ] = another dose, or the depositor's remark. Calls come from the whole dose curve; tested in HEK293 cells. % is set by controls: 0 for no effect and ±100 for the full control effect; potency is the fitted concentration of half-maximal effect.

`COc1cc2c(c(OC)c1OC)C(c1ccccc1)(c1ccccc1)CC2NC(=O)C(F)(F)F` (centres undefined) gave Marburg entry -10%[8.59 µM] and LASV entry inh 10%[8.59 µM].
For Cc1ncc2c(c1CNC(=O)c1cncs1)CCN(C(=O)c1csc(-c3cccs3)n1)C2 the results were Marburg entry 35µM* and LASV entry inh -21%.
For CC[C@@]1([C@@H]2O[C@@H]([C@H]3O[C@@](O)(CO)[C@H](C)C[C@@H]3C)C[C@@H]2C)CC[C@@H]([C@]2(C)CCC3(C[C@H](O)[C@@H](C)[C@@H]([C@@H](C)[C@@H](OC)[C@H](C)C(=O)O)O3)O2)O1 (some centres undefined) the results were Marburg entry 0.32µM* and LASV entry inh 0.56µM*.
Screening CC[C@@]12CCCN3CCc4c(n(c5ccccc45)[C@](O)(C(=O)OC)C1)[C@H]32 returned Marburg entry inconclusive and LASV entry inh -8%.
Cc1ccc(F)cc1S(=O)(=O)NCc1nc(N2CCCC2)c2cccc(C)c2n1 was read as Marburg entry 13µM* and LASV entry inh -10%.
For COc1cc2c(cc1OC)[C@H](C)N(CC1C(=O)O[C@@H]3C[C@@]4(C)CCC[C@H](C)[C@@]45OC5[C@H]13)CC2 (some centres undefined) the results were Marburg entry 13µM* and LASV entry inh -32%.
Screening Nc1ncnc2c1ncn2C1OC(CO)C(O)C1O (centres undefined) returned Marburg entry 5% and LASV entry inh 0%.
CCN(CC)Cc1ccc(Nc2ccnc3cc(Cl)ccc23)cc1O was read as Marburg entry 1.8µM* and LASV entry inh inconclusive.
For CC(COc1ccccc1)N(CCCl)Cc1ccccc1 (centres undefined) the results were Marburg entry 0% and LASV entry inh 28µM*!.
CC[C@@]1([C@@H]2O[C@@H]([C@H]3O[C@@](O)(CO)[C@H](C)C[C@@H]3C)C[C@@H]2C)CC[C@H]([C@]2(C)CC[C@]3(C[C@H](O)[C@@H](C)[C@@H]([C@@H](C)[C@@H](OC)C(C)C(=O)O)O3)O2)O1 (some centres undefined) was read as Marburg entry 0.28µM* and LASV entry inh 0.45µM*.
Screening COC(=O)C1=C(C)N(Cc2ccccc2)C(=NCC(C)C)NC1c1cccc(C(F)(F)F)c1 (centres undefined) returned Marburg entry 9%[8.59 µM].
Screening CC1=CC(=O)c2ccccc2C1=O returned Marburg entry 10µM*! and LASV entry inh inconclusive.
Screening C=C[C@]1(C)C[C@@H](OC(=O)CO)[C@]2(C)[C@H](C)CC[C@]3(CCC(=O)[C@H]32)[C@@H](C)[C@@H]1O returned Marburg entry 0% and LASV entry inh -9%.
For O=C1C2CC=CCC2C(=O)N1SC(Cl)(Cl)Cl (centres undefined) the results were Marburg entry inconclusive and LASV entry inh 10µM*.
`COc1ccc(/C=C/c2cc(O)cc(O)c2)cc1` gave Marburg entry 1% and LASV entry inh -3%.
`C=COC[C@@H]1CN2[C@H](c3ccc(Br)cc3)[C@H](C)CC[C@H]2C(=O)O1` gave Marburg entry 31%[8.59 µM] and LASV entry inh 11%[8.59 µM].
For CSc1ccccc1C(=O)NCC1Cc2cc(F)cc(-c3cnccn3)c2O1 (centres undefined) the results were Marburg entry -5% and LASV entry inh -10%.
`CS(=O)(=O)CCNCc1coc(-c2ccc3ncnc(Nc4ccc(OCc5ccccc5)cc4)c3c2)c1` gave Marburg entry inconclusive and LASV entry inh -69%.
Screening CN(Cc1cnc2nc(N)nc(N)c2n1)c1ccc(C(=O)N[C@@H](CCC(=O)O)C(=O)O)cc1 returned Marburg entry 15% and LASV entry inh 0%.
Screening Cc1[nH]cnc1C[C@H]1CCc2c(C)c3ccccc3n2C1=O returned Marburg entry inconclusive and LASV entry inh -13%.
For CN1C(=O)[C@]23CC4=CC=C[C@H](O)[C@H]4N2C(=O)[C@@]1(CO)SS3 the results were Marburg entry 1.4µM* and LASV entry inh 2.5µM*.
Screening CC(CCC(=O)OC[C@H]1O[C@H](C#Cc2ccccc2)C=C[C@H]1Oc1ccc(C)cc1)=NO[C@@H](C)c1cn([C@H](CO)Cc2ccccc2)nn1 returned Marburg entry 9%[8.59 µM].
Screening CC(=O)OC[C@H]1O[C@H](CC=NO[C@@H](C)c2cn([C@H](CO)Cc3ccccc3)nn2)C=C[C@@H]1OC(C)=O returned Marburg entry 34%[8.59 µM].
Screening CC(C)(C)c1cc(O)ccc1O returned Marburg entry 13µM*! and LASV entry inh 14µM*!.
For Oc1ccc(C2Oc3cc(O)cc(O)c3CC2O)cc1 (centres undefined) the results were Marburg entry -4% and LASV entry inh -4%.
`COc1ccc(CNc2nc(NCc3ccc(OC)cc3)c3ncn(C4CCCCC4)c3n2)cc1` gave Marburg entry 3.5µM* and LASV entry inh inconclusive.
`COc1ccc(-c2cc(-c3cn[nH]c3-c3ccccn3)ccn2)cc1` gave Marburg entry 39% and LASV entry inh 93%.
COc1ccc2c3c([nH]c2c1)C(C)=NCC3 was read as Marburg entry inconclusive and LASV entry inh -7%.
`NCCNS(=O)(=O)c1ccc(Cl)c2ccncc12` gave Marburg entry -5% and LASV entry inh 19%.
For COC(=O)[C@H]1[C@H]2C[C@@H]3c4[nH]c5cc(OC)ccc5c4CCN3C[C@H]2C[C@@H](OC(=O)/C=C/c2cc(OC)c(OC)c(OC)c2)[C@@H]1OC the results were Marburg entry 10µM* and LASV entry inh -28%[17.8 µM].
